For 40 compounds, Potency results are on record in PubChem BioAssay (Tox21).

Inconclusive results are not listed. Where a call stands in place of a potency, no number is given. Calls of active or inactive are those of the source. Calls follow the shape of the dose curve; as a rule, active = well fitted cell-killing curve with a large enough effect in the repeat runs; inconclusive = weak or mixed curves, or effect the other way; inactive = flat fitted curve, though single readings scatter.
Potency is read from the fitted curve at half-maximal effect.

The test is described as follows: qHTS assay to identify small molecule antagonists of the androgen receptor (AR) signaling pathway using the MDA cell line - cell viability counter screen (AID 743041; also: nearly all actives have a fitted effect of over 45% in size). As to conditions: MDA-kb2 viability, CellTiter-Fluor, 16 h, cells co-treated with R1881 androgen agonist; series mostly up to 70.3 µM. An excerpt:
National Center for Advancing Translational Sciences [NCATS]
NIH Chemical Genomics Center [NCGC]
U.S. Environmental Protection Agency [EPA]
National Institutes of Environmental Health Sciences [NIEHS]
National Toxicology Program [NTP]
U.S. Food and Drug Administration [FDA]
Androgen receptor (AR), a nuclear hormone receptor, plays a critical role in AR-dependent prostate cancer and other androgen related diseases. Endocrine disrupting chemicals (EDCs) and their interactions with steroid hormone receptors like AR may cause disruption of normal endocrine function as well as interfere with metabolic homeostasis, reproduction, developmental and behavioral functions. To identify the compounds that inhibit AR signaling, MDA-kb2 AR-luc cell line (from ATCC, deposited by Wilson et al.) was used to screen the Tox21 10K compound library. MDA-kb2 AR-luc cell line is human breast carcinoma cell line that was stably transfected with a luciferase reporter gene under control of the MMTV promoter containing response elements for both androgen receptor (AR) and glucocorticoid receptor (GR). The cytotoxicity of the Tox21 compound library against the MDA-kb2 AR-luc cell line was tested in parallel by measuring the cell viability using CellTiter-Fluor assay (Promega, Madison, WI) in the same wells.
Tox21 Assay Protocol Summary:
MDA-kb2 AR-luc cells were dispensed at 3,000 cells/4 uL/well of culture medium into white wall/solid-bottom 1536-well plates using a Multidrop Combi (ThermoFisher Scientific, Waltham, MA) dispenser. After the assay plates were incubated at a 37C and 0% CO2 for 5 hr, 23 nL of compounds dissolved in DMSO, positive controls or DMSO only was transferred to the assay plate by a Pintool station (Kalypsys, San Diego, CA), followed by addition of 1 uL of agonist (R1881) in culture medium using a Bioraptr Flying Reagent Dispenser (FRD) workstation (Beckman Coulter, Indianapolis, IN, USA). The plates were incubated at a 37C and 0% CO2 for 16 h. After 15.5 h incubation, 1uL of CellTiter-Fluor reagent (Promega) was added using a Bioraptr FRD to each plate for measuring cytotoxicity. The fluorescence intensity was quantified on a ViewLux plate reader (PerkinElmer, Shelton, CT) following 30 min incubation at 37C and 0% CO2.
For orientation: Quantitative high-throughput screening tests each substance at several concentrations.
In the case of `O=C(c1ccccc1)C1CCC1`, the Potency entry is “inactive”.
In the case of `CC(=O)OCC(=O)[C@@]1(OC(C)=O)[C@@H](C)C[C@H]2[C@@H]3C[C@H](F)C4=CC(=O)C=C[C@]4(C)[C@@]3(F)[C@@H](O)C[C@@]21C` it was “inactive”; in that of `COC(=O)c1sccc1S(N)(=O)=O`, “inactive”; in that of `CN(C)CC/C=C1\c2ccccc2Sc2ccc(Cl)cc21`, 27.8 µM (active).
On to `Cc1cccc(C)c1NC(=O)c1cc(S(N)(=O)=O)c(Cl)cc1O`, for which the Potency entry was “inactive”.
Regarding `CC(C)C1CCC(C(=O)N[C@H](Cc2ccccc2)C(=O)O)CC1` (stereo not given in full), the Potency entry is “inactive”.
In the case of `CCN(CC)CCOC(=O)C(c1ccccc1)c1ccccc1`, the Potency result is “inactive”.
The entry for `CCOC(=O)c1ccc(NC(=O)CN2CCCCC2)cc1` is “inactive”; for `CC(=O)C(C)=O` it is “inactive”; for `SCCc1cnccn1` it is “inactive”.
With `CC1=C2[C@@H]([C@H](C)CC[C@H]2/C=C(\C)C(=O)O)[C@H](O)C1`, the Potency result is “inactive”.
In the case of `C[C@H](CS)C(=O)N1CCC[C@H]1C(=O)O` it was “inactive”; in that of `c1ccc(CCCc2ccncc2)cc1`, “inactive”; in that of `CCC(CO)(CO)CO`, “inactive”.
In the case of `CCN(CC)c1cccc(O)c1` it was “inactive”; in that of `CCN(CC)CCOc1ccccc1C(=O)CCc1ccccc1`, “inactive”.
In the case of `CC(C)COC(=O)COc1cc(Cl)c(Cl)cc1Cl` it was “inactive”.
Turning to `CCCCCCCCCCCCCCN(C)C`, the Potency entry was “inactive”.
In the case of `O=C(O)CCS` it was “inactive”.
The entry for `COC(C)(C)OC` is “inactive”; for `C[C@@H]1C[C@H]2[C@@H]3CCC4=CC(=O)C=C[C@]4(C)[C@@]3(F)[C@@H](O)C[C@]2(C)[C@@]1(O)C(=O)COP(=O)(O)O` it is “inactive”.
In the case of `Cc1ccc(NC(=O)N(C)C)cc1NC(=O)N(C)C` it was “inactive”.
Turning to `C=C(C)c1ccccc1`, the Potency result was “inactive”.
In the case of `COC(OC)OC` it was “inactive”; in that of `CCCCCCC(CO)CCCC` (stereo not given), “inactive”.
The entry for `CC(C)c1ccc(C#N)cc1` is “inactive”; for `CCCCCCC(O)CCCCCCCCCCC(=O)OC` (stereo not given) it is “inactive”; for `CC(C)N=C=NC(C)C` it is “inactive”.
In the case of `CC(C(=O)O)c1ccc(C(=O)c2cccs2)cc1` (stereo not given) it was “inactive”.
For the compound `CC(=O)Oc1cccc(O)c1`, the Potency entry is “inactive”.
In the case of `CC[C@@H](CO)NCCN[C@@H](CC)CO` it was “inactive”; in that of `CC(=O)NCCO`, “inactive”; in that of `CCc1ccc(C)cc1`, “inactive”.
As for `CC(C)COC(=O)c1ccc(O)cc1`, the Potency entry was “inactive”.
In the case of `CCCCCCCCCCCSCC(=O)O` it was “inactive”.
In the case of `COc1ccc(-c2cc(C(F)F)nn2-c2ccc(S(N)(=O)=O)cc2)cc1F` it was “inactive”; in that of `CCN(CC)CCNC(=O)c1cc(Cl)c(N)cc1OC`, “inactive”.
The entry for `CCOC(=O)C(C)O` (stereo not given) is “inactive”.
As to `CCC(=O)OCc1ccc(OC)cc1`, the Potency result was “inactive”.
In the case of `CCCCCCCCCCCCCC(=O)OCC(O)CO` (stereo not given) it was “inactive”.
